Results filed as inconclusive are left out. The source made the active and inactive calls. The call rests on the fitted dose curve; in most records, active means well fitted curve in the direction sought with a large enough effect in the repeat runs; inconclusive means weak or mixed curves; inactive means no such curve, though single readings can be large; an effect the other way counts as inactive or inconclusive.
Columns and labels:
[1] = Caspase-3/7 induction in CHO-K1 cells by small molecules, qHTS cell viability counter screen (AID 1346979); further: nearly all actives have a fitted effect of over 35% in size
Outline: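 Seeding: 1,500 CHO-K1 cells/well. Rest: 5hr, 37C. Treatment: compounds in DMSO, 16hr. Read: CellTiter-Fluor, 1hr, fluorescence.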

[2] = Caspase-3/7 induction in CHO-K1 cells by small molecules, qHTS assay (AID 1346980); further: nearly all actives have a fitted effect of over 15% in size
Outline: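 Wild-type CHO-K1 cells exposed to compounds for 17hr at 37 C, 5% CO2. Caspase-3/7 activity then measured by Caspase-Glo 3/7 luminescence after 30min at room temperature.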

[3] = target: Nuclear receptor subfamily 1 group I member 2 (Homo sapiens) (UniProt O75469); experiment: Human pregnane X receptor (PXR) small molecule agonists, qHTS assay (AID 1346982); further: nearly all actives have a fitted effect of over 35% in size; further: potency means the concentration at half of the fitted maximal effect
Chain of Nuclear receptor subfamily 1 group I member 2 (Homo sapiens) (O75469 whole entry, looked up): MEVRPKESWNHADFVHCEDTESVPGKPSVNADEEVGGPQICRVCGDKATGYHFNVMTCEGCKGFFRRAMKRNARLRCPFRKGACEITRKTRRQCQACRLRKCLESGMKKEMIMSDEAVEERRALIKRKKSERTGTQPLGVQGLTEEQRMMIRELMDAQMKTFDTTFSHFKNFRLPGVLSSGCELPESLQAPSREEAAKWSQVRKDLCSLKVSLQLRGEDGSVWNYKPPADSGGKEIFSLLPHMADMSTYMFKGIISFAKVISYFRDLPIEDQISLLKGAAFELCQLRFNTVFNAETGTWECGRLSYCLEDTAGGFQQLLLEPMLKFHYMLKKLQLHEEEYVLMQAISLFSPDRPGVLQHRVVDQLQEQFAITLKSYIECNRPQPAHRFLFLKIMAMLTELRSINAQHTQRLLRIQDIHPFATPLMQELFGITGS
Outline: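 Reporter HepG2 cells expressing PXR-Luc are cultured in charcoal-stripped FBS (5%), treated with compounds for 24 hr at 37 C, and assayed by ONE-Glo luminescence after 30 min at room temperature.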

[4] = target: Cytochrome P450 2D6 (Homo sapiens) (UniProt P10635); experiment: Cytochrome P450 Family 2 Subfamily D Member 6 (CYP2D6) small molecule antagonists: luciferase reporter qHTS assay (AID 1671196); further: nearly all actives have a fitted effect of over 50% in size; further: potency means the concentration at half of the fitted maximal effect; on activity change, negative = inhibition: series mostly up to about 120 µM
Chain of Cytochrome P450 2D6 (Homo sapiens) (P10635 whole entry, looked up): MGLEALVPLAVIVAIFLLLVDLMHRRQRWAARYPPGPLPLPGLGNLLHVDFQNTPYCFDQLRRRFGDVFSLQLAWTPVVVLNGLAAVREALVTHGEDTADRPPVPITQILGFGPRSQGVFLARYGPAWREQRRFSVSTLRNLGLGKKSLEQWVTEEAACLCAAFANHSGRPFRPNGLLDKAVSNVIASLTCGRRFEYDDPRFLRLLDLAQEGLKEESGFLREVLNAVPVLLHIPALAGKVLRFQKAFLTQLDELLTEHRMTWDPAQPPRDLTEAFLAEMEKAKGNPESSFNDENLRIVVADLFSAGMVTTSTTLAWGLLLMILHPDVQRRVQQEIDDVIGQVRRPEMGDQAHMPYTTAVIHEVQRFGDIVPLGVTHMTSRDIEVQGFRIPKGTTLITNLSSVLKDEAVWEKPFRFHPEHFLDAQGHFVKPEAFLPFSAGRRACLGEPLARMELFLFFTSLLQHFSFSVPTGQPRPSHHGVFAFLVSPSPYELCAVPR
Outline: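 Test chemicals meet CYP2D6 plus proluciferin substrate (10 min, RT); NADPH regenerating solution then drives turnover for 1 h. Detection reagent halts the reaction; luminescence measured after 20 min.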

[5] = target: Cytochrome P450 2C19 (Homo sapiens) (UniProt P33261); experiment: Cytochrome P450 Family 2 Subfamily C Member 19 (CYP2C19) small molecule antagonists: luciferase reporter qHTS assay (AID 1671197); further: nearly all actives have a fitted effect of over 65% in size; further: potency means the concentration at half of the fitted maximal effect; on activity change, negative = inhibition: series mostly up to about 120 µM
Chain of Cytochrome P450 2C19 (Homo sapiens) (P33261 whole entry, looked up): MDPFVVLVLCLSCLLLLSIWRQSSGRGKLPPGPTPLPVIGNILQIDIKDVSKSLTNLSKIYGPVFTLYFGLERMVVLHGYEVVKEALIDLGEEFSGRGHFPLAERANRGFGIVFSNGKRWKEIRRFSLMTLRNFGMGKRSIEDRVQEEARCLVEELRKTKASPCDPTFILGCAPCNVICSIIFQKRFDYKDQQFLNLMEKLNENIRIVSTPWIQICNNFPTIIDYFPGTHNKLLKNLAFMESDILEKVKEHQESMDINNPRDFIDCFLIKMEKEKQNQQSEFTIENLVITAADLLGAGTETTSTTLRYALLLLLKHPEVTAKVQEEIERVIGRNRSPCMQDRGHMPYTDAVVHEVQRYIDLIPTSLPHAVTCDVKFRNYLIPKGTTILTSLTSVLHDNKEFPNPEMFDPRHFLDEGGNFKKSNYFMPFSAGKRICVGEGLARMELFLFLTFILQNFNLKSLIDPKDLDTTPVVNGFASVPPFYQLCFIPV
Outline: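 P450-Glo CYP2C19 system: enzyme-substrate mix with compound 10 min at room temperature, then NADPH regeneration solution, 1 h at 37C. Proluciferin-to-luciferin conversion detected by luminescence after 20 min with detection reagent; ketoconazole as positive control.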

[6] = Caspase-3/7 induction in HepG2 cells by small molecules, qHTS cell viability counter screen (AID 1346981); further: series mostly up to about 92 µM; nearly all actives have a fitted effect of over 30% in size
Outline: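 In this quantitative HTS counter screen, compounds delivered in DMSO were left on unmodified HepG2 cells for 16 hr at 37 C. Viability was then determined fluorometrically with CellTiter-Fluor, in parallel with caspase-3/7 induction in the same wells.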

[7] = target: Cytochrome P450 2C9 (Homo sapiens) (UniProt P11712); experiment: Cytochrome P450 Family 2 Subfamily C Member 9 (CYP2C9) small molecule antagonists: luciferase reporter qHTS assay (AID 1671198); further: nearly all actives have a fitted effect of over 50% in size; further: potency means the concentration at half of the fitted maximal effect; on activity change, negative = inhibition: series mostly up to about 120 µM
Chain of Cytochrome P450 2C9 (Homo sapiens) (P11712 whole entry, looked up): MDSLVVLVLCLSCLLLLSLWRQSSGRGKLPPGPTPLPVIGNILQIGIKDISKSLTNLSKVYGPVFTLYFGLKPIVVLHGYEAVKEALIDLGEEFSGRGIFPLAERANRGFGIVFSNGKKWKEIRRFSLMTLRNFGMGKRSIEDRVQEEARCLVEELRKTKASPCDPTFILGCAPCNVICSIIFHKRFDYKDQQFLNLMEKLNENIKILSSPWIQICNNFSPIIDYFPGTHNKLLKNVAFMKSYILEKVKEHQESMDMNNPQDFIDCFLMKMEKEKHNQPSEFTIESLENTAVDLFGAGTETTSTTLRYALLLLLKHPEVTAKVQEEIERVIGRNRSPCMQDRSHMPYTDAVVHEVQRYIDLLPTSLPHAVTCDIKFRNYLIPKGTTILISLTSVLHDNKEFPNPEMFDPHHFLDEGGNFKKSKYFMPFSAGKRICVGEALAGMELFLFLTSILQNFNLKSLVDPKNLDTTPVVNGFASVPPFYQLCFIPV
Outline: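 P450-Glo proluciferin substrate with CYP2C9 enzyme; 10 min RT preincubation, then NADPH regeneration 1 h at 37C; luciferin detection reagent 20 min RT, luminescence in relative luminescence units.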

[8] = target: Nuclear receptor subfamily 1 group I member 2 (Rattus norvegicus) (UniProt Q9R1A7); experiment: Rat pregnane X receptor (rPXR) activation by small molecules, qHTS assay (AID 1346983); conditions: rPXR luciferase reporter cells, One-Glo luminescence, 24 h; active compounds read high; further: nearly all actives have a fitted effect of over 20% in size
Chain of Nuclear receptor subfamily 1 group I member 2 (Rattus norvegicus) (Q9R1A7 whole entry, looked up): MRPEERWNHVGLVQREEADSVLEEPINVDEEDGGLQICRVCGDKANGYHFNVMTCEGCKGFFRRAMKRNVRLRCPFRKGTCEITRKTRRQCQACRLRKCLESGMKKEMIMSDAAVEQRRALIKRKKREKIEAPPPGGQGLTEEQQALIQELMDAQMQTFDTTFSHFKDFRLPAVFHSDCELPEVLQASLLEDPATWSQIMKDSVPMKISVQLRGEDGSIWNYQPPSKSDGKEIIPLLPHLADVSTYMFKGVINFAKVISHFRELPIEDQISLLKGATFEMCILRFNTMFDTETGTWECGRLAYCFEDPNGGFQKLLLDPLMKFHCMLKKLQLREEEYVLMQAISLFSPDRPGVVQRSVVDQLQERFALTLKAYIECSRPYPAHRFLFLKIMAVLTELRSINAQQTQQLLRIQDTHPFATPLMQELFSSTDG
Outline: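 Cell-based rPXR activation assay: rPXR cells, 2,000 per well, rested 5hr at 37 C, then exposed to compounds in DMSO for 24 hr at 37 C. Luciferase activity read by One-Glo luminescence after 30 min at room temperature.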

[9] = target: Nuclear receptor subfamily 1 group I member 2 (Homo sapiens) (UniProt O75469); experiment: CYP3A4 induction through human pregnane X receptor (PXR) by small molecules, qHTS assay (AID 1346984); further: nearly all actives have a fitted effect of over 40% in size
Outline: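 Induction measured in HepG2-based DPX-2 cells co-expressing human PXR and a CYP3A4 promoter-driven luciferase. After a 24-hour compound exposure, cells received CYP3A4 luciferin substrate at 3uM final for 3 hours, and light output was then recorded.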

[10] = target: Nuclear receptor subfamily 1 group I member 2 (Homo sapiens) (UniProt O75469); experiment: Human pregnane X receptor (PXR) activation by small molecules, qHTS assay (AID 1346985); further: nearly all actives have a fitted effect of over 40% in size; further: potency means the concentration at half of the fitted maximal effect
Outline: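 DPX-2 cells (HepG2 co-transfected with a PXR response element and a CYP3A4-promoter luciferase construct) were seeded at 2,000 per well, rested 5 hr at 37C, then exposed to DMSO-dissolved compounds for 24 hr. Activation was read as luciferase luminescence.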
On the % scale 0 is the no-effect control and ±100 the full control effect.

CC(=O)c1sc(C)nc1C
inactive: Potency [1] | outcome [2] | Potency [3] | Potency [4] | Potency [5]

CCNC(=O)C1CC(C)CCC1C(C)C (configuration not stated)
inactive: Potency [1] | outcome [2] | Potency [6] | Potency [4]

CN(C)c1ccc(C=O)cc1
inactive: Potency [1] | outcome [2] | Potency [3] | Potency [4]
active: Potency [5] 79.6 µM | Potency [7] 35.6 µM

C[C@H](CCC(=O)O)[C@H]1CC[C@H]2[C@@H]3C(=O)C[C@@H]4CC(=O)CC[C@]4(C)[C@H]3CC(=O)[C@]12C
inactive: Potency [1] | outcome [2] | Potency [3] | max activation [8] -0.558% | Potency [9] | Potency [4] | Potency [5] | Potency [7]

CCN(C)C(=O)Oc1cccc([C@H](C)N(C)C)c1
inactive: Potency [1] | outcome [2] | Potency [3] | max activation [8] 7.36% | Potency [10] | Potency [5]

COc1cc(C(=S)N2CCOCC2)cc(OC)c1OC
inactive: Potency [1] | outcome [2] | Potency [3] | max activation [8] -2.22% | Potency [9] | Potency [4] | Potency [7]

COc1cc(N)ccc1C
inactive: Potency [1] | outcome [2] | Potency [6]
active: Potency [4] 12.5 µM | Potency [5] 1.98 µM | Potency [7] 6.26 µM

Cc1[nH]cnc1-c1ccc(Cl)cc1
active: Potency [4] 13.8 µM | Potency [5] 15.5 µM | Potency [7] 15.5 µM
inactive: Potency [1] | outcome [2] | Potency [6]

Nc1ccc(S(=O)(=O)Nc2ccc(Cl)nn2)cc1
inactive: Potency [1] | outcome [2] | Potency [3] | max activation [8] -0.0524% | Potency [9] | Potency [4] | Potency [5]

c1ccc2c(c1)ccc1c3ccccc3ccc21
inactive: Potency [1] | outcome [2] | Potency [3] | Potency [4]

O=C(O)c1cc(Cl)cc([N+](=O)[O-])c1Cl
inactive: Potency [1] | outcome [2] | Potency [3]

O=C(O)c1ccc(Cl)cc1Cl
inactive: Potency [1] | outcome [2] | Potency [3] | Potency [4] | Potency [5] | Potency [7]

CCCCCCCC/C=C\CCCCCCCC(=O)OCCCC
inactive: activity change, negative = cytotoxicity [1] 3.24% [at 19 µM] | caspase-3/7 activation [2] -0.343% [at 19 µM] | activation [3] 3.05% [at 19 µM] | activity change, negative = inhibition [4] -8.07% [at 23.6 µM] | activity change, negative = inhibition [5] -24.4% [at 23.6 µM]

NC(CO)C(=O)NNCc1ccc(O)c(O)c1O (configuration not stated)
inactive: Potency [1] | outcome [2] | Potency [6] | max activation [8] -1.3%

O=C(CS(=O)Cc1ccco1)NC/C=C\COc1cc(CN2CCCCC2)ccn1 (configuration not stated)
inactive: Potency [1] | outcome [2] | Potency [3] | max activation [8] -0.727% | Potency [9] | Potency [5] | Potency [7]

CCC(C=O)CC
inactive: Potency [1] | outcome [2] | Potency [3] | Potency [4] | Potency [5] | Potency [7]

CCOc1cc(NC(C)=O)ccc1C(=O)OC
inactive: Potency [1] | outcome [2] | Potency [3] | max activation [8] -4.18% | Potency [9] | Potency [4]

BrCc1cccc(Oc2ccccc2)c1
active: Potency [3] 61.1 µM | Potency [4] 35.6 µM | Potency [5] 7.96 µM | Potency [7] 79.6 µM
inactive: Potency [1] | outcome [2]

CCCC/C=C/C=C\C=O
inactive: Potency [1] | outcome [2] | Potency [6] | Potency [7]
active: Potency [3] 24.3 µM

COCCc1ccc(OCC2CO2)cc1 (configuration not stated)
inactive: Potency [1] | outcome [2] | Potency [3] | Potency [4] | Potency [5]

COc1ccc(C2CNC(=O)C2)cc1OC1CCCC1 (configuration not stated)
inactive: Potency [1] | outcome [2] | Potency [6] | max activation [8] -2.12% | Potency [4] | Potency [5] | Potency [7]

COc1cc2c(cc1OC)[C@@H]1CC(=O)[C@@H](CC(C)C)CN1CC2
active: Potency [4] 12.3 µM | Potency [5] 7.76 µM | Potency [7] 11 µM
inactive: Potency [1] | outcome [2] | Potency [6]

Cc1cc(NC(=O)C2=C(O)c3ccccc3S(=O)(=O)N2C)no1
inactive: Potency [1] | outcome [2] | Potency [6] | Potency [5]

COc1ccc(S(=O)(=O)N2c3ccc(Cl)cc3[C@@](O)(c3ccccc3Cl)[C@H]2C(=O)N2CCC[C@@H]2C(N)=O)cc1OC
active: Potency [10] 14.1 µM | Potency [7] 17.4 µM
inactive: Potency [1] | outcome [2] | Potency [6] | max activation [8] 11.3% | Potency [9] | Potency [4] | Potency [5]

CC(C)(C)NC(N)=O
active: Potency [5] 71 µM
inactive: Potency [1] | outcome [2] | Potency [3] | Potency [4]

O=C(NCC(O)CO)c1c(I)c(C(=O)NCC(O)CO)c(I)c(N(CCO)C(=O)CO)c1I (configuration not stated)
inactive: Potency [1] | outcome [2] | Potency [6] | max activation [8] -4.62%

COc1ccc2c(c1)C(=O)N(CCc1ccc(S(=O)(=O)NC(=O)NC3CCCCC3)cc1)C(=O)C2(C)C
active: Potency [7] 13.8 µM
inactive: Potency [1] | outcome [2] | Potency [6] | max activation [8] -1.03% | Potency [4] | Potency [5]

CC(C)(C)c1cc(CCC(=O)NN)cc(C(C)(C)C)c1O
inactive: Potency [1] | outcome [2]
active: Potency [3] 34.4 µM | Potency [4] 35.6 µM | Potency [5] 6.33 µM | Potency [7] 5.03 µM

N[C@@H](CCC(=O)Nc1ccc([N+](=O)[O-])cc1)C(=O)O
inactive: Potency [1] | outcome [2] | Potency [3] | Potency [4]

CCCOC(OCCC)OCCC
inactive: Potency [1] | outcome [2] | Potency [3] | Potency [4] | Potency [5] | Potency [7]

Cc1ccccc1C(=O)Nc1ccc(C(=O)N2CCCC(N(C)C)c3ccccc32)cc1 (configuration not stated)
inactive: outcome [2] | Potency [6] | Potency [4] | Potency [5]
active: Potency [3] 0.298 µM

O=C(Nc1ccc(Cl)c(Cl)c1)C1CC1
inactive: outcome [2] | Potency [6] | max activation [8] -0.7% | Potency [9] | Potency [4]
active: Potency [3] 29.8 µM | Potency [5] 11 µM | Potency [7] 30.9 µM

O=C(O)Cc1ccc(Cl)cc1Cl
active: Potency [4] 31.7 µM
inactive: Potency [1] | outcome [2] | Potency [5]

O=C1c2cccc3c2[C@H](CCC3)CN1[C@@H]1CN2CCC1CC2
inactive: outcome [2] | Potency [6] | Potency [3] | max activation [8] -9.35% | Potency [7]

O=C1CCCC(=O)O1
active: Potency [7] 12.6 µM
inactive: Potency [1] | outcome [2] | Potency [3]

O=C(/N=N/C(=O)OCc1ccccc1)OCc1ccccc1
active: Potency [3] 30.6 µM | Potency [5] 1.78 µM
inactive: outcome [2] | Potency [6] | Potency [4]

CC[C@H](C)C(=O)O[C@H]1C[C@H](O)C=C2C=C[C@H](C)[C@H](CC[C@@H](O)C[C@@H](O)CC(=O)O)[C@H]21
inactive: outcome [2] | Potency [6] | Potency [3] | max activation [8] -0.271% | Potency [9] | Potency [4] | Potency [5]

CC(=C(CCOC(=O)C(C)C)SSC(CCOC(=O)C(C)C)=C(C)N(C=O)Cc1cnc(C)nc1N)N(C=O)Cc1cnc(C)nc1N
inactive: outcome [2] | Potency [6] | Potency [3] | max activation [8] -2.83% | Potency [9] | Potency [10] | Potency [4] | Potency [5] | Potency [7]

Cc1ccc2c(c1)OCC(=O)CO2
active: Potency [4] 35.6 µM
inactive: Potency [1] | outcome [2] | Potency [3] | Potency [7]

CC(CN)CC(C)(C)CCN (configuration not stated)
inactive: outcome [2] | Potency [6] | Potency [3]
active: Potency [4] 11.5 µM | Potency [5] 36.5 µM

C[C@@H]1O[C@@H](O[C@@H]2[C@@H](O)[C@H](OCCc3ccc(O)c(O)c3)O[C@H](CO[C@@H]3O[C@H](CO)[C@@H](O)[C@H](O)[C@H]3O)[C@H]2OC(=O)/C=C/c2ccc(O)c(O)c2)[C@H](O)[C@H](O)[C@H]1O
inactive: outcome [2] | Potency [6] | Potency [3] | Potency [4] | Potency [5]

CC(=O)N[C@@H](CCC(=O)O)C(=O)O
inactive: outcome [2] | Potency [6] | Potency [3] | max activation [8] -1.49% | Potency [9] | Potency [4] | Potency [7]

CN1CCN(CC(=O)N2c3ccccc3C(=O)Nc3cccnc32)CC1
inactive: activity change, negative = cytotoxicity [1] 7.7% [at 8.39 µM] | caspase-3/7 activation [2] 0.448% [at 8.39 µM] | activation [3] -11.1% [at 8.39 µM] | activity change, negative = inhibition [4] -4.49% [at 10.5 µM] | activity change, negative = inhibition [7] 2.89% [at 10.5 µM]

C=C(C)C(=O)OCC(C)(C)COC(=O)C(=C)C
inactive: Potency [1] | outcome [2] | Potency [3] | Potency [5] | Potency [7]

O=C(CCNNC(=O)c1ccncc1)NCc1ccccc1
inactive: outcome [2] | Potency [6] | Potency [3]
active: Potency [4] 15.5 µM | Potency [5] 11 µM

Cc1ccccc1OCC(O)CO (configuration not stated)
inactive: Potency [1] | outcome [2] | max activation [8] -0.0648%

CCCCCCCCSCC
inactive: Potency [1] | outcome [2] | Potency [3] | Potency [4] | Potency [7]

CC(=O)NCc1c(I)c(NC(C)=O)c(I)c(C(=O)O)c1I
inactive: outcome [2] | Potency [6] | Potency [3] | max activation [8] -0.535% | Potency [9]

— PubChem BioAssay (Tox21)
